RGS16-Gao HTS: modulators of RGS16 binding to Galphao, primary screen, biochemical, human proteins, multiplexed bead flow cytometry; binding response (% of control), % at 10 µM; hit rate 0.38% among 220,000; AID 1441, 2008; bead-based flow cytometry RGS16-Galphao binding, fluorescence; actives lie on both sides; Regulator of G-protein signaling 16 (Homo sapiens) + Guanine nucleotide-binding protein …;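 note: Galphao activated by GDP with aluminum fluoride before binding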
Target sequence (O15492 whole entry, looked up): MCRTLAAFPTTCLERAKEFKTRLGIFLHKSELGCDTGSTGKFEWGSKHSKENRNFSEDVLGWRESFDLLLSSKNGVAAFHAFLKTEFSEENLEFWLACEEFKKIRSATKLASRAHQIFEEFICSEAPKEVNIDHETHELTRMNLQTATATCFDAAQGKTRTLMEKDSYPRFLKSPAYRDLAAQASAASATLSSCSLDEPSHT
Target sequence (P09471 whole entry, looked up): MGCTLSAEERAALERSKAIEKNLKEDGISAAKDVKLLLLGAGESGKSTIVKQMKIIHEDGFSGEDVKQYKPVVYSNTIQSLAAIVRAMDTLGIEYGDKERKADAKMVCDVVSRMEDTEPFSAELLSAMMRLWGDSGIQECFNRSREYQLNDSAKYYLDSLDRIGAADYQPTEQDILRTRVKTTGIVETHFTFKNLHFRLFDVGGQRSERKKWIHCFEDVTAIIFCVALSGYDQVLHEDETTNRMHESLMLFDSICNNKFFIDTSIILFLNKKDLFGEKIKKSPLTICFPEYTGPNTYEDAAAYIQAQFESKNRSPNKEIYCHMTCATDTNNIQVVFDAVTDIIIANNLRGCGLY
GSH bead fluor: compound fluorescence on glutathione beads, profiling panel, artefact control, biophysical, 488/530 nm, flow cytometry; GSH beads flow cytometry, compound fluorescence 488/530 nm; stronger effect = higher value; fluorescence (KMESF) at 10 µM; hit rate 0.25% among 190,000; AID 1776, 2009; in the data active = fluorescence above about 89;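 note: glutathione beads carrying GST-tagged Bcl family fusion proteins plus one bare bead set; values are compound well signal with DMSO vehicle wells as background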
RGS4-Gao reg: modulators of RGS4 binding to Galphao, primary screen, biochemical, multiplexed bead flow cytometry. actives lie on both sides. AID 1415, 2008. binding response (% of control), % at 10 µM. Guanine nucleotide-binding protein G(o) subunit alpha (Homo sapiens), P09471. hit rate 0.33% among 220,000; in the data active = binding response below about 49% or above about 150%; inactive = in between;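 note: fluorescent Galphao activated with aluminum fluoride binding bead-coupled RGS4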
Target sequence (P09471 whole entry, looked up): as above
RGS7-Gao reg: RGS7-Galphao binding modulators, primary screen, biochemical, multiplexed bead flow cytometry | actives lie on both sides | binding response (% of control), % at 10 µM | hit rate 0.35% among 220,000 | AID 1439, 2008; in the data active = binding response below about 49% or above about 150%; inconclusive = no clear call, values can overlap the other calls; inactive = in between;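 note: fluorescent Galphao held in activated GDP-AlF4 state binding bead-coupled RGS7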
RGS8-Gao: RGS8-Galphao binding modulators, primary screen, biochemical, multiplexed bead flow cytometry; AID 1423, 2008; response (percent of control binding), % at 10 µM; hit rate 0.34% among 220,000; actives lie on both sides; in the data active = response below about 60% or above about 140%; inactive = in between;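 note: Galphao activated as the GDP aluminium fluoride complex binding bead-coupled RGS8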
Avidin bead fluor: green autofluorescence of compounds with avidin beads – biophysical, 488/530 nm, flow cytometry, artefact control, profiling panel; compound fluorescence 488/530 nm; stronger effect = higher value; fluorescence (KMESF) at 10 µM; hit rate 0.38% among 220,000; in the data active = fluorescence above about 47
RGS-Gao: modulators of RGS–Galpha-o binding, primary screen, biochemical, multiplexed beads, flow cytometry, RGS4/7/8/16/19; shares compounds with RGS16-Gao HTS; multiplexed bead flow cytometry; RGS4–Galpha-o binding response, % at 10 µM; hit rate 99% among 1,600; AID 1504, 2009;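 note: fluorescently labeled Galpha-o bound to GDP with aluminium fluoride binding biotinylated RGS beads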
Avidin counter: disruption of biotin probe capture by avidin, counter-screen for RGS protein interaction modulators, biochemical, flow cytometry, bead-based; shares compounds with RGS16-Gao HTS; streptavidin beads, fluorescein-biotin binding; inhibition, % at 10 µM; 1,700 tested, under 10 active; AID 1783, 2009;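 active = inhibition above 50%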;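 note: median green fluorescence of gated singlet beads compared with DMSO control wells; 0% = DMSO wells and 100% = complete loss of bead fluorescence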
RGS8-Gao confirm: RGS8-Galphao binding modulators, confirmation, biochemical, multiplexed bead flow cytometry, single concentration. shares compounds with RGS16-Gao HTS. binding response (% of control), % at 10 µM. hit rate 3% among 1,700. AID 1836, 2009. bead-based flow cytometry RGS8-Galphao binding, fluorescence; actives lie on both sides; in the data active = binding response below about 72% or above about 130%; inactive = in between;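 note: Galphao activated as GDP AlF4 complex before binding bead RGS8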
RGS7-Gao confirm: RGS7-Galphao binding modulators, confirmation, biochemical, multiplexed bead flow cytometry, single concentration; shares compounds with RGS16-Gao HTS; hit rate 7.8% among 1,700; AID 1837, 2009; response (percent of control binding), % at 10 µM; bead-based flow cytometry RGS7-Galphao binding; actives lie on both sides; in the data active = response below about 75% or above about 130%; inactive = in between;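 note: fluorescent Galphao activated with GDP and aluminum fluoride binding bead-coupled RGS7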
RGS16-Gao single: modulators of RGS16-Galphao protein binding, confirmation, biochemical, single concentration, multiplexed bead flow cytometry; response (% of control binding), % at 10 µM; shares compounds with RGS16-Gao HTS; hit rate 4% among 1,700; bead-based flow cytometry; actives lie on both sides; in the data active = response below about 74% or above about 130%; inactive = in between;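 note: Galphao activated as the GDP aluminium fluoride complex binding bead-coupled RGS16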
RGS4-Gao confirm: modulators of RGS4-Galphao protein binding, confirmation, biochemical, single concentration, multiplexed bead flow cytometry. AID 1840, 2009. actives lie on both sides. hit rate 4% among 1,700. binding response (% of control), % at 10 µM. shares compounds with RGS16-Gao HTS; in the data active = binding response below about 74% or above about 130%; inactive = in between
RGS19-Gao single: regulators of RGS19-Galphao binding, confirmation, biochemical, single point, multiplexed bead flow cytometry. shares compounds with RGS16-Gao HTS. bead-based flow cytometry RGS19-Galphao binding; actives lie on both sides. response (percent of control binding), % at 10 µM. hit rate 5% among 1,700. AID 1841, 2009; in the data active = response below about 50% or above about 160%; inactive = in between;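 note: 100% = no compound control and 0% = blank background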
An asterisk follows results filed as active; ? = inconclusive; . = not tested or not shown; [ ] = remark or other dose. Most compounds without a hit are left out; they make up all but 1.2% or so of the library. Unless noted, the rule behind the calls is not given here.

SMILES	RGS16-Gao HTS	GSH bead fluor	RGS4-Gao reg	RGS7-Gao reg	RGS8-Gao	Avidin bead fluor	RGS-Gao	Avidin counter	RGS8-Gao confirm	RGS7-Gao confirm	RGS16-Gao single	RGS4-Gao confirm	RGS19-Gao single
O=C(NCCCN1CCOCC1)c1ccc2c(c1)N(Cc1ccccc1)CCS2	97.7	.	102.0	?	99.8	5	.	.	.	.	.	.	.
O=P(CCO)(c1ccccc1)c1ccccc1	99.6	15	104.1	165.8*[activator]	90.2	28	104.1*	-0.1	99.3	101.5	100.8	100.6	107.5
COc1ccc(NC2(c3ccccc3)OC(=O)c3ccccc32)cc1 (stereo unspecified)	.	14	.	.	.	.	.	0.3	105.2	104.3	104.7	103.9	111.3
CCc1nc(C)ccc1OC(=O)C12CC3CC(CC(C3)C1)C2	101.2	11	101.1	100.2	98.7	21	.	.	.	.	.	.	.
Cc1nn(-c2ccccc2)c(C)c1NC(=O)Cc1cccs1	58.1	17	55.8	55.0	67.9	6	.	.	.	.	.	.	.
O=c1nc(N2CCOCC2)ccn1-c1nc(-c2ccccc2)sc1-c1ccccc1	102.4	.	101.4	?	100.9	11	.	.	.	.	.	.	.
C/C(CC(=O)Nc1ccccn1)=N\NC(=O)c1ccc2ccccc2c1	210.7*[activator]	5	107.4	104.9	122.2	14	107.4*	0.9	94.9	88.9	92.5	90.9	95.7
CCOC(=O)Nc1ccc(C)cc1NC(=O)OCC	102.3	13	99.3	105.0	102.5	46	.	.	.	.	.	.	.
Fc1ccc(-c2n[nH]c(=S)c3ccccc23)cc1	101.8	7	97.6	100.3	99.6	16	.	.	.	.	.	.	.
CC1CCCCN1C(=O)CCc1nnc(Cc2c[nH]c3ccccc23)o1 (stereo unspecified)	110.8	14	98.2	99.7	100.7	9	.	.	.	.	.	.	.
O=C(c1cccnc1Nc1ccc2c(c1)CCC2)N1CCOCC1	-1.9*	16	-3.1*	-1.2*	8.5*	-3	.	-1.6	101.2	96.5	101.6	101.4	101.3
O=C(C[n+]1cccc(CNC(=O)c2ccc(OC(F)F)cc2)c1)Nc1ccc(F)cc1	21.3*	18	116.2	120.7	90.9	1	116.2*	-0.3	104.9	106.1	104.8	107.2	118.2
CCOC(=O)c1c(-c2cccc3ccccc23)csc1NC(=O)C1C2CCC(O2)C1C(=O)O (stereo unspecified)	98.9	18	97.7	96.8	99.4	15	.	.	.	.	.	.	.
CC(C)NS(=O)(=O)c1ccc(OCC(=O)Nc2ccc3c(c2)OCO3)cc1	33.4	12	38.3*	31.3*	38.6*	6	.	-2.2	99.3	96.2	98.6	96.5	92.4
O=C(Nc1cccc(Cl)c1)NC1CC2CCC(C1)N2Cc1cccs1 (stereo unspecified)	104.4	18	103.0	102.6	101.9	11	.	.	.	.	.	.	.
COC1CCN(C(=O)CC2C(=O)NCCN2CC2CCCCC2)CC1 (stereo unspecified)	97.4	15	97.9	97.5	99.7	1	.	.	.	.	.	.	.
O=C(Cn1c(C(F)(F)F)nc2ccccc21)Nc1ccccc1N1CCOCC1	42.3	35	48.3*	44.5*	54.2*	8	.	-0.4	98.7	102.3	100.2	102.9	103.5
O=C(C[n+]1cccc(CNC(=O)c2ccc(OC(F)F)cc2)c1)Nc1cccc(C(F)(F)F)c1	107.2	9	105.5	104.1	106.5	4	.	.	.	.	.	.	.
CCc1ccc(NC(=O)C2C3/C=C\CCCCC32)cc1 (stereo unspecified)	107.4	11	101.2	104.1	102.7	6	.	.	.	.	.	.	.
CCOc1ccc(C(=O)Nc2nnn(CC)n2)cc1	92.3	16	94.1	93.2	97.7	7	.	.	.	.	.	.	.
Oc1ccccc1Nc1nc(NCC2CCCO2)c2ccccc2n1 (stereo unspecified)	89.5	21	95.6	41.0*	98.7	3	95.6*	1.7	100.4	104.5	103.1	101.1	104.3
Cn1c(SCC(=O)N2CCCC2=O)nc2ccccc21	9.5*	11	19.1*	?	12.6*	0	.	-0.5	97.1	95.0	95.6	94.9	95.6
CCOC(=O)C(CSCc1ccccc1)NC(=O)OC(C)(C)C (stereo unspecified)	-919.8*	57	92.8	97.8	97.6	2	92.8*	.	.	.	.	.	.
O=C(CN1C(=O)COc2ccccc21)N(CCCN1CCOCC1)CC1CC=CCC1 (stereo unspecified)	.	45	.	.	.	.	.	-2.6	103.1	99.6	103.5	100.7	88.4
COc1ccc(-c2nnc(SCC(=O)c3[nH]c(C)c(C(C)=O)c3C)o2)cc1	179.5*[activator]	9	175.1*[activator]	125.6	112.3	17	.	-0.5	98.2	96.1	93.8	90.4	102.6
O=C(NC(=S)Nc1ccc(N2CCCCC2)cc1)c1ccc2c(c1)OCCO2	204.0*[activator]	6	106.8	107.3	124.8	14	106.8*	-0.3	102.2	98.4	99.5	96.8	100.8

Screening data: PubChem, NMMLSC
